Where “and” joins values, the source holds several entries; their conditions need not be identical. Equal entries are not always repeated. Results filed as inconclusive are left out. Some structures have more than one record in an assay (separate samples or runs), and their calls can disagree. Calls of active or inactive are those of the source. Calls follow the shape of the dose curve; as a rule, active = well fitted inhibition curve with a large enough effect in the repeat runs; inconclusive = weak or mixed curves; inactive = no such curve, though single readings can be large or run the other way.
Potency is read from the fitted curve at half-maximal effect.

Chain of Cytochrome P450 2C9 (Homo sapiens) (P11712 whole entry, looked up): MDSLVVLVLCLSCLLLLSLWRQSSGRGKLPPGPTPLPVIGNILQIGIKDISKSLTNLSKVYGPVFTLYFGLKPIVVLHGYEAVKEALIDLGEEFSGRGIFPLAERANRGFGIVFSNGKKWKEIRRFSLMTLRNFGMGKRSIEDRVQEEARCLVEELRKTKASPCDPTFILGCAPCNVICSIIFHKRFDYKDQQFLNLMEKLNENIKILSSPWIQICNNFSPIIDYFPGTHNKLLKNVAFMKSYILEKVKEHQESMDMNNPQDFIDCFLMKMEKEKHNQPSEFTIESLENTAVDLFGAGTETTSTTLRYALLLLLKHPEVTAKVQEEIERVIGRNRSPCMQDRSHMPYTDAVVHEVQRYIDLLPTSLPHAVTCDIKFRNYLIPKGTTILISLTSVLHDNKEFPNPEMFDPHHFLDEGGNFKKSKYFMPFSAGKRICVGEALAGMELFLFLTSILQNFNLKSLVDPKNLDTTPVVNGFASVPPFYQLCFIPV

In the first assay the target is Cytochrome P450 2C19 (Homo sapiens) (UniProt P33261). Nature of the assay: Cytochrome P450 Family 2 Subfamily C Member 19 (CYP2C19) small molecule antagonists: luciferase reporter qHTS assay (AID 1671197). Also: nearly all actives have a fitted effect of over 65% in size. Conditions: P450-Glo CYP2C19 enzyme, luciferin luminescence, 1 h; series mostly up to 52.9 µM. Put shortly: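 P450-Glo CYP2C19 screening system; proluciferin substrate; DMSO compound stocks; 10 min RT preincubation; NADPH regeneration, 1 h at 37C; luciferin detection reagent, 20 min RT; luminescence as RLU.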
Chain of Cytochrome P450 2C19 (Homo sapiens) (P33261 whole entry, looked up): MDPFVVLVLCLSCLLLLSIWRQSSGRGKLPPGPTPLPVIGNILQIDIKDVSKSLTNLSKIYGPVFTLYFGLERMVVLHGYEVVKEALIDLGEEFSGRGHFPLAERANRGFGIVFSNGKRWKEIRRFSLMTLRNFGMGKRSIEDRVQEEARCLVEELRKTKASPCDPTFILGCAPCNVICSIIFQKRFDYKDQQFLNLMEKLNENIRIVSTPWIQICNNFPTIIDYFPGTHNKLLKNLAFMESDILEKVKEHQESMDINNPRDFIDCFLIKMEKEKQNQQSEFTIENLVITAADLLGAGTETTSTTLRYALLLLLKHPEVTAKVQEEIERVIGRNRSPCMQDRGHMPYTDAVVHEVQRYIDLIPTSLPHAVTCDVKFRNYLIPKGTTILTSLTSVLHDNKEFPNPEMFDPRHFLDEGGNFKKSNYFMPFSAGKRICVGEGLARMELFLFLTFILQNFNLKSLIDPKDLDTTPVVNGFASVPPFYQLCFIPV
A general note: Reporter assays use an easily measured gene product as a stand-in for the process of interest.
On to `O=c1[nH]sc2ccccc12`, for which the Potency entry is “inactive”.
`CN(C)C(=O)C1(N2CCCCC2)CCN(CC[C@@]2(c3ccc(Cl)c(Cl)c3)CN(C(=O)c3ccccc3)CCO2)CC1`: the Potency is 1.67 µM (active).
Still for that read-out and setting: next, `CC(=O)S[C@@H]1CC2=CC(=O)CC[C@]2(C)[C@H]2CC[C@@]3(C)[C@@H](CC[C@@]34CCC(=O)O4)[C@H]12`: 6.33 µM (active); `CCOC(=O)O[C@H](C)OC(=O)c1ccc2c(c1)cc(C(=O)NC1CCN(C(C)C)CC1)n2Cc1cc(-c2ccc(Cl)s2)on1`: 46.9 µM (active).
On the same count and under the same terms, next, `Cc1ccc(-n2nc(C(C)(C)C)cc2NC(=O)Nc2ccc(OCCN3CCOCC3)c3ccccc23)cc1`: 3.89 µM (active); `CC1=C(C(=O)OC(C)C)C(c2cccc([N+](=O)[O-])c2)C(C(=O)OC2CN(C(c3ccccc3)c3ccccc3)C2)=C(N)N1` (stereo not drawn): 1.74 µM (active); `CCCCCCCCCCCCc1ccc(O)cc1`: 1.59 µM (active).
The same measure, in the same setting: next, `Cn1cc(C(=O)[C@@H]2CCc3nc[nH]c3C2)c2ccccc21`: 8.71 µM (active); `c1ccc(CSCc2ccccc2)cc1`: 2.82 µM (active); `O=C1c2ccccc2Cc2ccccc21`: 9.01 µM (active).
`Oc1cccc(-c2c3nc(c(-c4cccc(O)c4)c4ccc([nH]4)c(-c4cccc(O)c4)c4nc(c(-c5cccc(O)c5)c5ccc2[nH]5)CC4)C=C3)c1`: the Potency is 38.9 µM (active).
Still for that read-out and setting: the result for `COCCCC/C(=N\OCCN)c1ccc(C(F)(F)F)cc1` reads 0.692 µM (active); that for `CCCCCCCCCCCCCCCS(=O)(=O)Oc1ccccc1`, 4.36 µM (active); that for `O=C1Cc2cc(CCN3CCN(c4nsc5ccccc45)CC3)c(Cl)cc2N1`, 21.9 µM (active).
As for `Oc1ccc(N=Nc2ccccc2)cc1`, the Potency was 20.3 µM (active).
Consider `Fc1ccc([C@@H]2CCNC[C@H]2COc2ccc3c(c2)OCO3)cc1`, for which the Potency result was “inactive”.
The same measure, in the same setting: next, `Cc1cc(O)c(Cl)c(C)c1Cl`: 56.4 µM (active); `C[C@@H]1C[C@H]2[C@@H]3CCC4=CC(=O)C=C[C@]4(C)[C@@]3(Cl)[C@@H](O)C[C@]2(C)[C@@]1(OC(=O)c1ccco1)C(=O)CCl`: 9.77 µM (active).
As for `NNc1nc(-c2ccc([N+](=O)[O-])cc2)cs1`, the Potency is 5.03 µM (active).
Still for that read-out and setting: the result for `NNC(=O)c1cccc(C(=O)NN)c1` reads “inactive”.
On the same count and under the same terms, next, `C/C(=C(/OCCOc1ccc(Cl)cc1)c1ccc(Cl)cc1Cl)n1ccnc1`: 0.776 µM (active).
The same measure, in the same setting: the result for `O=C(N/N=C/c1ccccc1O)c1ccncc1` reads 4.9 µM (active).
As to `ON=C1CCCC1`, the Potency was 32.8 µM (active).
Consider `CCCCC(CC)COC(=O)c1ccccc1C(=O)O` (stereo not drawn), for which the Potency was 40.6 µM (active).
Regarding `CC(C)(C)c1ccc(C(=O)O)cc1`, the Potency result is “inactive”.
As to `C[n+]1ccn(Cc2ccccc2)c1`, the Potency entry was “inactive”.
The same measure, in the same setting: next, `O=C(NO)C1(NS(=O)(=O)c2ccc(Oc3ccc(F)cc3)cc2)CCOCC1`: 71 µM (active).
As to `CCCCCOc1ccccc1/C(=C\SC)n1ccnc1`, the Potency is 1.1 µM (active).
Same read-out and setting: the result for `Nc1nc2ccccc2n1Cc1ccc(F)cc1` reads 15.5 µM (active); that for `C[C@H]1[C@H]2CC[C@H]3[C@@H]4CC=C5C[C@@H](N(C)C)CC[C@]5(C)[C@H]4CC[C@]23CN1C`, “inactive”.
Still for that read-out and setting: the result for `Clc1ccc(C(Cn2ccnc2)OCc2ccc(Sc3ccccc3)cc2)c(Cl)c1` (stereo not drawn) reads 2.75 µM (active).
With `CC[C@H](c1ccc(O)cc1)[C@@H](CC)c1ccc(O)cc1`, the Potency is 79.6 µM (active) and inactive.
The same measure, in the same setting: the result for `Cc1cccc(N(C)C(=S)Oc2ccc3c(c2)C2CCC3C2)c1` (stereo not drawn) reads 1.74 µM (active).
Same read-out and setting: the result for `CCOC(=O)/C=C(C)/C=C/C=C(C)/C=C/c1c(C)cc(OC)c(C)c1C` reads 11 µM (active); that for `CC[C@@]1(O)C(=O)OCc2c1cc1n(c2=O)Cc2cc3c(CN(C)C)c(O)ccc3nc2-1`, “inactive”.

A further assay has as its target Cytochrome P450 2C9 (Homo sapiens) (UniProt P11712). Nature of the assay: Cytochrome P450 Family 2 Subfamily C Member 9 (CYP2C9) small molecule antagonists: luciferase reporter qHTS assay (AID 1671198). Also: nearly all actives have a fitted effect of over 50% in size. The following applies: P450-Glo CYP2C9 enzyme assay, luciferin luminescence; series mostly up to 53 µM. Summed up:
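Enzyme-substrate mix preincubated with compound 10 min at room temperature; reaction started with NADPH regeneration solution, 1 h 37C. Luminescent luciferin product read after 20 min detection reagent.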
Regarding `O=c1[nH]sc2ccccc12`, the Potency is 31.7 µM (active).
The same measure, in the same setting: next, `CN(C)C(=O)C1(N2CCCCC2)CCN(CC[C@@]2(c3ccc(Cl)c(Cl)c3)CN(C(=O)c3ccccc3)CCO2)CC1`: 37.3 µM (active); `CCOC(=O)O[C@H](C)OC(=O)c1ccc2c(c1)cc(C(=O)NC1CCN(C(C)C)CC1)n2Cc1cc(-c2ccc(Cl)s2)on1`: 33.2 µM (active); `Cc1ccc(-n2nc(C(C)(C)C)cc2NC(=O)Nc2ccc(OCCN3CCOCC3)c3ccccc23)cc1`: 6.92 µM (active).
With `CCCCCCCCCCCCc1ccc(O)cc1`, the Potency was 6.33 µM (active).
Same read-out and setting: the result for `Cn1cc(C(=O)[C@@H]2CCc3nc[nH]c3C2)c2ccccc21` reads “inactive”; that for `c1ccc(CSCc2ccccc2)cc1`, 35.5 µM (active).
For `O=C1c2ccccc2Cc2ccccc21`, the Potency is 16 µM (active).
On the same count and under the same terms, the result for `Oc1cccc(-c2c3nc(c(-c4cccc(O)c4)c4ccc([nH]4)c(-c4cccc(O)c4)c4nc(c(-c5cccc(O)c5)c5ccc2[nH]5)CC4)C=C3)c1` reads 13.8 µM (active).
Take `COCCCC/C(=N\OCCN)c1ccc(C(F)(F)F)cc1`: the Potency is 3.89 µM (active).
`CCCCCCCCCCCCCCCS(=O)(=O)Oc1ccccc1`: the Potency was 1.23 µM (active).
Regarding `O=C1Cc2cc(CCN3CCN(c4nsc5ccccc45)CC3)c(Cl)cc2N1`, the Potency was 27.5 µM (active).
Same read-out and setting: the result for `Oc1ccc(N=Nc2ccccc2)cc1` reads 36.1 µM (active).
Same read-out and setting: the result for `Fc1ccc([C@@H]2CCNC[C@H]2COc2ccc3c(c2)OCO3)cc1` reads “inactive”.
Still for that read-out and setting: next, `Cc1cc(O)c(Cl)c(C)c1Cl`: “inactive”; `C[C@@H]1C[C@H]2[C@@H]3CCC4=CC(=O)C=C[C@]4(C)[C@@]3(Cl)[C@@H](O)C[C@]2(C)[C@@]1(OC(=O)c1ccco1)C(=O)CCl`: 8.71 µM (active); `NNc1nc(-c2ccc([N+](=O)[O-])cc2)cs1`: 5.64 µM (active).
With `NNC(=O)c1cccc(C(=O)NN)c1`, the Potency is 35.6 µM (active).
The same measure, in the same setting: the result for `C/C(=C(/OCCOc1ccc(Cl)cc1)c1ccc(Cl)cc1Cl)n1ccnc1` reads 0.871 µM (active).
Still for that read-out and setting: the result for `O=C(N/N=C/c1ccccc1O)c1ccncc1` reads 2.19 µM (active); that for `ON=C1CCCC1`, 41.3 µM (active); that for `CCCCC(CC)COC(=O)c1ccccc1C(=O)O` (stereo not drawn), 5.91 µM (active).
Same read-out and setting: next, `CC(C)(C)c1ccc(C(=O)O)cc1`: “inactive”; `C[n+]1ccn(Cc2ccccc2)c1`: “inactive”.
For the compound `O=C(NO)C1(NS(=O)(=O)c2ccc(Oc3ccc(F)cc3)cc2)CCOCC1`, the Potency was 56.4 µM (active).
Same read-out and setting: the result for `CCCCCOc1ccccc1/C(=C\SC)n1ccnc1` reads 5.49 µM (active); that for `Nc1nc2ccccc2n1Cc1ccc(F)cc1`, “inactive”.
Same read-out and setting: the result for `C[C@H]1[C@H]2CC[C@H]3[C@@H]4CC=C5C[C@@H](N(C)C)CC[C@]5(C)[C@H]4CC[C@]23CN1C` reads “inactive”; that for `Clc1ccc(C(Cn2ccnc2)OCc2ccc(Sc3ccccc3)cc2)c(Cl)c1` (stereo not drawn), 2.75 µM (active); that for `CC[C@H](c1ccc(O)cc1)[C@@H](CC)c1ccc(O)cc1`, 39.9 µM (active) and 30.9 µM (active).
Still for that read-out and setting: next, `Cc1cccc(N(C)C(=S)Oc2ccc3c(c2)C2CCC3C2)c1` (stereo not drawn): 15.5 µM (active); `CCOC(=O)/C=C(C)/C=C/C=C(C)/C=C/c1c(C)cc(OC)c(C)c1C`: 6.17 µM (active).
On to `CC[C@@]1(O)C(=O)OCc2c1cc1n(c2=O)Cc2cc3c(CN(C)C)c(O)ccc3nc2-1`, for which the Potency entry was “inactive”.

For the origin of these results see PubChem BioAssay (Tox21).
